Screening results (PubChem BioAssay)
An excerpt weighted towards active compounds, which were near 11% of everything screened.
PNC assembly inh: blocks assembly of the perinucleolar compartment. PC3M PTB-GFP, PNC prevalence imaging, 16 h; hits give low values. activity change (PNC), negative = inhibition, % at 10 µM. hit rate 3.1% among 140,000. AID 2417;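 active means readout at or below -70, meaning at least 70% loss of cells showing the perinucleolar compartment, a nuclear body marking cancer cells; inconclusive means readout between -30 and a set limit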;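 further: plate controls were DMSO wells for no effect and camptothecin positive control wells for full effect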
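Read-out is percentage of cells bearing a perinucleolar compartment, from automated 20x imaging of fixed, Hoechst-stained PC3M PTB-GFP cells. Cells were seeded 4 h, then exposed 16 h to compound (23 nl of library stock) in duplicate plates.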
HPGD block: blocks human HPGD enzyme activity; purified HPGD, NADH fluorescence kinetic, PGE2 substrate; Potency, µM, without a hit: at the top dose activity change, negative = inhibition, usual class: inhibitors; hit rate 4.3% among 150,000; AID 894; further: potency means the concentration at half of the fitted maximal effect
Target sequence (P15428 whole entry, looked up): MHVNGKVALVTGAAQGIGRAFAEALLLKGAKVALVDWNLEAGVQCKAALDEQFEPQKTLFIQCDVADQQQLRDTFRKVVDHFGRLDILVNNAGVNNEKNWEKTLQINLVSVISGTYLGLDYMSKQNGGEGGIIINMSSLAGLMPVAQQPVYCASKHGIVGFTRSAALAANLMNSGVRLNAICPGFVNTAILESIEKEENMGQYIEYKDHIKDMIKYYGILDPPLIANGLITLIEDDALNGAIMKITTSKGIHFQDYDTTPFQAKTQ
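20 nM HPGD preincubated 15 min at room temperature with compound in 50 mM Tris-HCl pH 8, 0.01% Tween 20. Started with 1 mM NAD+ and 30 uM prostaglandin E2; NADH fluorescence (360/450 nm) read 5 times over 30-s intervals, last minus first.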
ALDH1A1 inh: inhibitors of human aldehyde dehydrogenase 1A1; P00352; Purified ALDH1A1, NADH fluorescence, propionaldehyde substrate; Potency, µM (highest dose often 75.3 µM), for the others: at the top dose activity, negative = inhibition, actives largely listed as inhibitors; hit rate 7.3% among 220,000; AID 1030;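 further: potency means the concentration at half of the fitted maximal effect; plate controls were no enzyme wells and a reference inhibitor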
KDM4E inh: blocks human JMJD2E demethylase activity; JMJD2E catalytic domain, FDH-coupled NADH fluorescence (FDH is formaldehyde dehydrogenase); Potency, µM (top dose mostly 57.1 µM), for inactives: at the top dose activity change, negative = inhibition, usual class: inhibitors; hit rate 1.6% among 230,000; B2RXH2;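 further: potency means the concentration at half of the fitted maximal effect; 0% = wells with enzyme and -100% = buffer wells without enzyme; nearly all actives have a fitted effect of over 50% in size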
Target sequence (B2RXH2 1-337 limits assumed): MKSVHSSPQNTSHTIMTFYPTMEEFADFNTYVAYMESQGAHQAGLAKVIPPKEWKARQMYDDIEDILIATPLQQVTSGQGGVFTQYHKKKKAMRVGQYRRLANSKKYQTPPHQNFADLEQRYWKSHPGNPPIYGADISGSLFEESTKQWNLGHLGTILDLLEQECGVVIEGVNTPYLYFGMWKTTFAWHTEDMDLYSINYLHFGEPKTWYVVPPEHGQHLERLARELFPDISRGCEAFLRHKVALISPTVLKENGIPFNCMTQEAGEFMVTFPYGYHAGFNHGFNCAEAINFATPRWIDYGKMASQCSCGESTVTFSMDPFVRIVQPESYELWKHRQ
* marks the source's active call; other numbers are inactive results; u = inconclusive; x = no result shown; ! = not confirmed by another sample; [ ] = remark or other dose. Unless noted, the call rests on the fitted dose curve; in most records, active means well fitted inhibition curve with a large enough effect (not every such curve was filed as active); inconclusive means small, poorly fitted or top-dose-only effect, or another doubt; inactive means no such curve, though single readings can be large or run the other way. Unless noted, on the % scale 0 is the no-effect control and ±100 the full control effect.

SMILES | PNC assembly inh | HPGD block | ALDH1A1 inh | KDM4E inh
O=C(CCCOc1ccc(Cl)cc1Cl)N1CCc2ccccc2C1 | -19 | 2.5µM* | -2% | -8%
O=C1NCCC/C1=N/Nc1ccc(F)cc1 | x | x | 13µM* | -14%
CC1OC(OC2C(CO)OC(OC3C(CO)OC(O)C(O)C3O)C(O)C2O)C(O)C(O)C1NC1C=C(CO)C(O)C(O)C1O (centres undefined) | x | -15% | u | -24%
CCC(C)c1ccccc1NC(=O)CN1CCN(C/C=C/c2ccccc2)CC1 (centres undefined) | 12 | -9% | -7% | 4%
CCc1nc(SCC(=O)c2cc(C)ccc2C)n[nH]1 | u | 40µM* | u | u
O=Cc1ccc(N2CCCC2)c(F)c1 | u | -15% | 1.6µM* | -20%
Cc1ccc(S(=O)(=O)NCC(=O)OCC(=O)NCc2ccc(F)cc2)cc1 | x | x | -3% | 2%
O=C(Cc1cccs1)N1CCN(C(=O)C2CCCO2)CC1 (centres undefined) | -120* | -2% | u | -6%
NCCSc1nc2ccccc2s1 | x | -6% | -5%[13.5 µM] | x
CC(=O)Nc1cc(O)cc(O)c1 | x | x | x | -8%
O=c1[nH]c(-c2ccc(F)cc2)nc2c1sc(=S)n2-c1ccccc1 | u | -26% | u | 0%
Clc1cccc2c1CCN(Cc1nc(-c3cnccn3)no1)C2 | x | x | u | -12%
C=CCn1c(SCC(N)=O)nnc1-c1cnccn1 | x | x | x | 2%
O=C(Nc1ccc(F)cc1F)c1cccn1-c1ncc(C(F)(F)F)cc1Cl | 8 | 1% | -8% | -17%
c1csc(Cn2nnnc2CN2CCN(c3nc4ccccc4s3)CC2)c1 | u | -9% | 16µM* | -9%
CCC12CCCN3CCC4(C(=C(C(=O)OC)C1)Nc1ccccc14)C32 (centres undefined) | u | -22% | 20µM* | u
CCOc1cc(C2C3=C(CCCC3=O)NC3=C2C(=O)CCC3)ccc1OCCO | u | -10% | u | 32µM*
FC(F)Oc1ccc(NC(=S)NCCc2ccccn2)cc1 | x | x | -12% | 2%
Cc1ccc(-c2nnc3sc(C4COc5ccccc5O4)nn23)cc1 (centres undefined) | -26 | -28% | u | 4%
Cc1ccc(C2=NC(C)(C)N=C2SCC(=O)Nc2ccc(Cl)cc2)cc1 | 34 | -24% | 22µM* | 2%
Cc1noc(C)c1-c1nc(N2CCN(C)CC2)c2ccccc2n1 | x | x | 9% | x
CCCCNC(=O)C(C#N)c1nc2ccccc2nc1N1CCN(c2ccccc2F)CC1 (centres undefined) | -15 | -3% | 7% | 32µM*
CCN1CCN(C(=S)Nc2cc(S(=O)(=O)N(CC)CC)ccc2C)CC1 | x | x | u | 6%
CC(C)CN1CC[C@@]2(CCCN(C(=O)c3csnn3)C2)C1 | x | -7% | -3% | x
O=C(OCCN1C(=O)c2cccc3c(N4CCOCC4)ccc(c23)C1=O)c1ccc(Cl)cc1Cl | -98* | -15% | 5% | 8%
SMILES | PNC assembly inh | HPGD block | ALDH1A1 inh | KDM4E inh
CN1CC(c2ccccc2Cl)C2(COc3ccccc3C2=O)C12C(=O)Nc1ccccc12 (centres undefined) | u | u | 1.4µM* | -6%
CC(C)(C)C(=O)CNS(=O)(=O)c1ccc(S(=O)(=O)NC2CCCC2)cc1 | -82* | -2% | u | -2%
O=C(N/N=C/c1ccc(F)cc1)c1sccc1OCc1ccc(F)cc1 | -15 | -18% | -2% | 4%
Cc1ccc(S(=O)(=O)N2CCC(C(=O)N/N=C/c3cccnc3)CC2)cc1 | u | 2% | 3% | 4%
O=C(/C=C/c1ccc(O)c(O)c1)OC1C(O)CC(OC(=O)/C=C/c2ccc(O)c(O)c2)(C(=O)O)CC1O (centres undefined) | x | x | 4% | 3.2µM*
CCN(CC)c1ccc(C(=S)NC2CCCCC2)cc1 | x | x | 7.9µM* | -20%
COc1ccc(S(=O)(=O)N2CCc3ccccc32)cc1C(=O)NCCc1ccccn1 | x | x | u | 3%
Nc1nonc1C(=O)NC(c1ccccc1)c1ccccc1 | 6 | 0% | 14µM* | 3%
COc1cc(NC(=S)N2CCC(C(O)(c3ccccc3)c3ccccc3)CC2)cc(OC)c1 | -1 | -18% | 5% | 8%
COC(=O)Oc1nsnc1N1CCOCC1 | 7 | 14µM* | 4µM* | u
Cc1ccc(CN2CCN(Cc3ccc(C)o3)[C@@H](C)C2)o1 | x | -6% | 5%[13.5 µM] | x
CC(C)CC(NC(=O)C(COCc1ccccc1)NC(=O)OC(C)(C)C)C(=O)NN (centres undefined) | x | x | 13% | 29%
O=C(NCc1cccnc1)C(=O)NCC(c1ccco1)N1CCN(c2ccc(F)cc2)CC1 (centres undefined) | u | -14% | -2% | -2%
Cc1sc2nc3n(c(=O)c2c1C)NC(=O)CC3 | -100* | -13% | 6% | -1%
O=C(NCc1ccco1)c1nn2c(C(F)(F)F)cc(-c3cccs3)nc2c1Br | -21 | -23% | 22µM* | -19%
O=C(CSc1nc(-c2ccco2)cc(C(F)(F)F)n1)N1CCN(c2ccc(Cl)cc2)CC1 | -27 | -22% | -10% | -5%
COc1ccc(N2C(=O)[C@@H]3[C@H](C2=O)[C@H](C(=O)c2ccc(OC(C)=O)cc2)N2N=CC=C[C@@H]32)cc1 | 12 | -15% | u | -20%
CCOc1cc(/C=C2/NC(=S)NC2=O)ccc1OCc1ccc([N+](=O)[O-])cc1 | 34 | -9% | 2% | 2%
Cn1c(Cc2ccccc2)nnc1SCC(=O)c1cccs1 | -2 | -11% | -4% | 2%
Cc1cc(Cl)ccc1OCCCC(=O)N1CCOCC1 | u | -15% | -7% | 3%
CC1(C)OC(=O)C(=NNc2ccc(O)cc2)C(=O)O1 | u | x | -9% | 6%
CCN(CC)S(=O)(=O)c1cc(C(=O)Nc2cc(Cl)ccc2N2CCN(C)CC2)ccc1Cl | 28 | -16% | 2% | -1%
O=C(/C=C/c1ccc(Cl)cc1)NC(=S)Nc1ccc(NC(=O)c2ccco2)cc1 | -112* | -12% | 15% | 12%
COc1ccccc1NC(=O)N1CCn2c(nc3ccccc32)C1 | u | -2% | 8% | 4%
COCCNC(=O)C/C(C)=N/NC(=O)C(=O)NC1CCCCC1 | x | x | 1% | 120%
SMILES | PNC assembly inh | HPGD block | ALDH1A1 inh | KDM4E inh
O=C1/C(=C/c2cccs2)COc2ccccc21 | -20 | 25µM* | -8% | 3%
C=CCN1C(=O)/C(=C\c2cc(Br)c(OCc3ccccn3)c(OC)c2)SC1=S | x | x | 0.28µM* | -3%
O=C1N/C(=C/c2ccc(N3CCOCC3)o2)C(=O)N1c1ccccc1 | u | u | 7.1µM* | 5%
O=S(=O)(c1ccccc1)N1CN2CN(C1)CN(S(=O)(=O)c1ccccc1)C2 | x | -5% | -2%[13.5 µM] | x
Cc1ccc(Cn2nnnc2CN2CCC(NC(=O)c3ccc(Br)cc3)CC2)cc1 | 7 | -1% | -6% | 2%
Cc1ccc(NN2C(=O)C=CC2=O)cc1 | -112* | -5% | 0% | -5%
S=c1[nH]nc(-c2ccco2)n1/N=C/C(Cl)=C/c1ccccc1 | x | x | -5% | -10%
CC(C)(C)N1CC(c2nc3ccccc3n2CCOc2ccccc2)CC1=O (centres undefined) | 20 | -7% | 3.2µM* | 5%
Cc1ccc(C2C(C(N)=S)=C(N)OC3=C2C(=O)CC(C)(C)C3)cc1 (centres undefined) | u | -11% | 14µM* | -4%
